How the values were obtained:
Experiment in all cases: PBM binding z-score (relative to random genomic background probes); higher = stronger binding; sequences stand for … in GC…GCGATTGACAGCGTAGAATGAAGG
[1] = test system: FXR:RXRa (NR concentration 270 nM, RXRa partner concentration 90 nM)
Method in brief: (§1)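 Binding z-scores take random background probes as their reference. They come from custom Agilent 4×180K protein-binding microarrays incubated 1 h with ligand-free nuclear receptor dimers, with antibodies against each partner (one per run) detecting binding. Scanned fluorescence was regression-normalized.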

[2] = test system: LXRa:RXRa (NR concentration 270 nM, RXRa partner concentration 90 nM)
Method in brief: as §1

[3] = test system: LXRa homodimer (NR concentration 270 nM)
Method in brief: as §1

[4] = test system: LXRb:RXRa (NR concentration 270 nM, RXRa partner concentration 90 nM)
Method in brief: as §1

[5] = test system: LXRb homodimer (NR concentration 270 nM)
Method in brief: as §1

[6] = test system: PPARa:RXRa (NR concentration 270 nM, RXRa partner concentration 90 nM)
Method in brief: as §1

[7] = test system: PPARg:RXRa (NR concentration 180 nM, RXRa partner concentration 90 nM)
Method in brief: as §1

[8] = test system: PPARg:RXRa 270nM:90nM, anti-RXR (NR concentration 270 nM, RXRa partner concentration 90 nM)
Method in brief: as §1

[9] = test system: PPARg:RXRa 30nM:10nM, anti-RXR (NR concentration 30 nM, RXRa partner concentration 10 nM)
Method in brief: as §1

[10] = test system: PPARg:RXRa 90nM:30nM, anti-RXR (NR concentration 90 nM, RXRa partner concentration 30 nM)
Method in brief: as §1

Sequence	PBM binding z-score [1]	PBM binding z-score [2]	PBM binding z-score [3]	PBM binding z-score [4]	PBM binding z-score [5]	PBM binding z-score [6]	PBM binding z-score [7]	PBM binding z-score [8]	PBM binding z-score [9]	PBM binding z-score [10]
ATATGTAGGTTGAGGGTCATTCAGGTTGGTTCGC	3.26	3.21	1.56	3.31	1.32	4.86	7.99	7.58	6.69	7.97
TAGCCTAGGTCATGCGGGCCAGTAAAGTGTCGGC	3.65	3.17	-0.0418	1.66	-0.608	3.69	2.07	2.27	-0.0823	1.37
ACCTCTAGGTAAAGATAGTTCAGTGAATGCAAAT	0.216	3.68	0.25	0.57	-0.307	0.0564	0.269	0.318	0.0482	0.178
CCTGCTAGGTCATGGCCAGCTAATCTACAGTATG	3.55	2.55	0.0955	1.76	-0.401	3.99	2.7	3	0.634	2.16
CGTCCAAGGCCAGCAGGTCAGTGAAAGCGACGTG	0.378	0.0811	-0.472	-0.00321	-1.05	0.83	-0.215	-0.182	-0.911	-0.203
CCTATTAGTTGACCATAAGGACAACCGAAGCTCG	1.29	0.43	0.89	0.473	1.33	0.262	0.871	0.107	0.251	0.449
CCGACTGGGGCCTAAGGTTACCATAAGCCAGCCC	0.328	1.58	-0.169	0.716	-1.28	1.26	0.941	2.51	0.0484	1.11
GCGAGTTGGTCAGTAAAAGGTCACACACCGGTCG	3.43	4.42	4.78	4.07	0.343	4.36	3	4.71	2.22	4.23
CATACAGTGTCAGCTAGGCCAGAGTAGGGACGGC	-0.279	-0.284	-0.667	-0.652	0.0378	-0.3	0.467	-0.284	-0.315	-0.243
ATCTCTAGGTAACAAGTTCTGTGAAAGAGAGGAC	0.351	0.0214	0.142	0.0812	0.681	0.641	1.01	1.5	0.751	1.08
GTACCAAGGTGAATAGGTAGTTGATGAGTAGGCG	0.274	0.228	0.0287	0.0207	-0.534	0.934	0.795	0.782	0.189	0.453
ACTCGCAGGCCAAGGGTCACTCAAGATTAGTCCG	2.83	3.23	0.261	2.88	-0.377	4.4	5.6	6.01	4.12	5.92
ACGAGTTGGTCAGCTGAGGTCACACACAATTCGG	3.59	3.08	1.81	3.17	-0.229	3.6	1.64	2.17	0.283	1.3
CCTACTGGGCCAAGGTCAGTGATCAGTCAAAGCA	0.749	0.797	0.0206	0.924	-0.982	2.46	2.73	3.3	0.671	2.45
CCGACTGGGGCAAAGGTTATCATACTCAGTACGA	1.81	1.66	0.176	1.87	-1.04	5.54	10.5	9.03	8.6	9.34
CCTTACGGGTCACTCCACGTTATAGCATCGGAGT	4.04	3.03	0.131	2.58	0.341	4.28	3.02	3.29	1.1	2.31
CGAACTAGTTCATCCAGGACAGTGAATACATTGA	0.527	0.53	0.205	0.693	-0.0526	0.838	0.619	0.145	0.0881	0.329
TCTTGTAGATCGACAGGAGGTTAAGAAAGATCGA	-0.239	0.869	-0.338	0.656	-0.423	0.999	-0.276	1.14	2.24	1.55
GCTAGTTGGTCAGTAACAGGTCACACACCGGTCG	0.984	1.45	1.48	1.39	-0.167	2.06	0.82	1.12	-0.211	0.627
CCGACTGGGGCAGAAATGTTACCATACCATCCGG	-0.183	-0.371	-0.171	-0.528	-0.781	-0.385	0.729	-0.0813	-0.351	-0.433
CCCACTGGGCCAAAGGTCATTGATTCCAATGCTC	4.95	4.92	4.26	4.72	0.641	6.5	11.7	10.5	10.2	11
TTAGCAAGGTGAAGGTCGTTGATCCCTCTGTAGA	1.98	1.6	-0.45	0.97	-0.841	2.38	1.94	3.32	1.18	2.64
TCGGACAGGTGAAGGTAACTCAGGTACGCAGTCG	0.451	1.52	0.174	0.636	-0.839	0.988	0.599	1.57	2.75	1.87
TCTTGAAGATCAACAGGAGGTTAAGAAAGATCGA	0.539	1.27	0.226	1.15	-0.64	1.41	-0.0399	1.64	2.92	2.51

Reference: the supplement of paper PMC6555819
